Source: PubChem BioAssay (NCI)
About 79,000 compounds went through this panel and 15% of them were active in at least one assay; those are over-represented in the sample as a whole. The source made the active and inactive calls. Cut-off read from the data, not from the text of the source: active = growth inhibition above about 70%; inactive = the rest.

Columns and labels:
[1] = NCI Yeast Anticancer Drug Screen. Data for the wt2 strain (AID 169); conditions: S. cerevisiae wt2 strain growth inhibition, stronger effect = higher value
Method in brief: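 Read-out: growth inhibition versus vehicle-treated control cultures after compound exposure of the yeast strain.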

[2] = NCI Yeast Anticancer Drug Screen. Data for the mlh1 strain (AID 171);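 note: 0% = growth of vehicle-treated control cultures of the same strain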; conditions: S. cerevisiae mlh1 strain growth inhibition, stronger effect = higher value
Method in brief: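 Read-out: growth inhibition versus vehicle controls. Strain: engineered yeast with a defined DNA repair or cell cycle defect, compound-treated.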

[3] = NCI Yeast Anticancer Drug Screen. Data for the sgs1 strain (AID 173);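 note: 0% = growth of vehicle-only control cultures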; conditions: S. cerevisiae sgs1 mutant, stronger effect = higher value
Method in brief: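 Read-out: yeast growth inhibition relative to vehicle controls, following compound exposure of a strain with a defined DNA repair/cell cycle alteration.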

[4] = NCI Yeast Anticancer Drug Screen. Data for the mlh1 rad18 strain (AID 175); conditions: S. cerevisiae mlh1 rad18 strain growth inhibition, stronger effect = higher value
Method in brief: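 Yeast w/ defined DNA-repair lesions; compound exposure; growth vs vehicle controls → % inhibition.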

[5] = NCI Yeast Anticancer Drug Screen. Data for the rad18 strain (AID 177); conditions: S. cerevisiae rad18 mutant growth inhibition, stronger effect = higher value
Method in brief: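 Readout: growth inhibition vs vehicle controls. Cells: genetically altered yeast strain, DNA repair defect.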

[6] = NCI Yeast Anticancer Drug Screen. Data for the rad52 strain (AID 147);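 note: 0% = growth of vehicle-treated control cultures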; conditions: S. cerevisiae rad52 mutant growth inhibition, stronger effect = higher value
Method in brief: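 Read-out: growth inhibition versus vehicle-treated controls. Cells were a DNA repair-deficient yeast strain treated with compounds.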

[7] = NCI Yeast Anticancer Drug Screen. Data for the wt1 strain (AID 149);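 note: 0% = growth of vehicle-treated wt1 cultures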; conditions: S. cerevisiae wt1 strain (SPY 50644) growth inhibition, stronger effect = higher value
Method in brief: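 Each compound is tested on wt1 yeast and the loss of growth versus vehicle gives the inhibition value.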

[8] = NCI Yeast Anticancer Drug Screen. Data for the rad50EPP+ strain (AID 151);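 note: 0% = growth of vehicle-treated control cultures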; conditions: S. cerevisiae rad50 mutant strain, stronger effect = higher value
Method in brief: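 Growth inhibition read against vehicle controls in rad50EPP+ yeast, a strain altered in DNA damage repair, after compound exposure.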

[9] = NCI Yeast Anticancer Drug Screen. Data for the mgt1 strain (AID 153); conditions: S. cerevisiae mgt1 mutant growth inhibition, stronger effect = higher value
Method in brief: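 mgt1 yeast grown with test compound; read-out is growth inhibition versus vehicle-treated cultures.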

[10] = NCI Yeast Anticancer Drug Screen. Data for the rad50 strain (AID 155);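 note: 0% = growth of vehicle-only cultures of the same strain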; conditions: S. cerevisiae rad50 strain growth inhibition, stronger effect = higher value
Method in brief: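 Vehicle-treated cultures provide the reference for the growth inhibition reported for compound-exposed, repair-deficient yeast.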

[11] = NCI Yeast Anticancer Drug Screen. Data for the mec2-1 strain (AID 157); conditions: S. cerevisiae mec2-1 strain, stronger effect = higher value
Method in brief: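 Yeast mec2-1 mutant treated with compound. Readout: growth inhibition vs vehicle controls.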

[12] = NCI Yeast Anticancer Drug Screen. Data for the rad14 strain (AID 159);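 note: 0% = growth of vehicle-treated control cultures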; conditions: S. cerevisiae rad14 strain growth inhibition, stronger effect = higher value
Method in brief: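 Inhibition of growth is reported for a repair-deficient yeast mutant following compound treatment, calculated relative to cultures that received vehicle.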

[13] = NCI Yeast Anticancer Drug Screen. Data for the sgs1 mgt1 strain (AID 161);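 note: 0% = growth of cultures given vehicle only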; conditions: S. cerevisiae sgs1 mgt1 strain, stronger effect = higher value
Method in brief: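 Read-out: growth inhibition vs vehicle controls. Cells: mutant yeast strain deficient in DNA damage repair.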

[14] = NCI Yeast Anticancer Drug Screen. Data for the CLN2oe strain (AID 163);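 note: 0% = growth of vehicle-only control cultures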; conditions: S. cerevisiae CLN2oe strain, stronger effect = higher value
Method in brief: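 Read-out: yeast growth inhibition, expressed relative to vehicle-only controls. The strain bears an engineered cell-cycle alteration.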

[15] = NCI Yeast Anticancer Drug Screen. Data for the cln2 rad14 strain (AID 165);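 note: 0% = growth equal to vehicle treated cultures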; conditions: S. cerevisiae cln2 rad14 strain, stronger effect = higher value
Method in brief: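 cln2 rad14 yeast strain; compound exposure; growth inhibition read vs vehicle controls.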

[16] = NCI Yeast Anticancer Drug Screen. Data for the bub3 strain (AID 167); conditions: S. cerevisiae bub3 mutant strain, stronger effect = higher value
Method in brief: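 Mutant yeast screening strain plus compound; vehicle-treated cultures serve as the 0% inhibition reference.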

[17] = at 5.0 µM (retest, dose inferred, filed as 0.5)
[18] = at 50.0 µM (retest, dose inferred, filed as 5.0)

Measured: growth inhibition

COC(=N)c1ccc(O)c(C)c1
inactive: [1]; at 1.2 µM -2% | [1]; at 3.7 µM 0% | [1]; at 11.0 µM -2% | [1]; at 33.0 µM -4% | [1]; at 100.0 µM -1% | [2]; at 1.2 µM 6% | [2]; at 3.7 µM -6% | [2]; at 11.0 µM -7% | [2]; at 33.0 µM -7% | [2]; at 100.0 µM -7% | [3]; at 1.2 µM -1% | [3]; at 3.7 µM -1% | [3]; at 11.0 µM -1% | [3]; at 33.0 µM -2% | [3]; at 100.0 µM -2% | [4]; [17] -123% | [4]; [18] -74% | [4]; at 50.0 µM -6.9% | [5]; at 1.2 µM -2% | [5]; at 3.7 µM -1% | [5]; at 11.0 µM 1% | [5]; at 33.0 µM 3% | [5]; at 100.0 µM 8%

N#CCCC1C(C#N)C2(Cl)CC1(Cl)C(Cl)=C2Cl (stereo not drawn)
active: [6]; at 33.0 µM 81% | [6]; at 100.0 µM 98% | [7]; at 100.0 µM 98% | [8]; at 100.0 µM 84% | [9]; at 100.0 µM 98% | [10]; at 33.0 µM 84% | [10]; [18] 89% | [10]; at 50.0 µM 89.9% | [10]; at 100.0 µM 97% | [11]; [18] 82% | [11]; at 50.0 µM 92% | [11]; at 100.0 µM 98% | [12]; at 33.0 µM 77% | [12]; at 100.0 µM 98% | [13]; at 50.0 µM 91.5% | [14]; at 100.0 µM 96% | [15]; [18] 75% | [15]; at 50.0 µM 87.8% | [16]; [18] 73% | [16]; at 50.0 µM 89.2% | [16]; at 100.0 µM 96% | [1]; at 100.0 µM 98% | [2]; at 100.0 µM 97% | [3]; at 100.0 µM 99% | [5]; at 33.0 µM 83% | [5]; at 100.0 µM 98%
inactive: [6]; at 1.2 µM -15% | [6]; at 3.7 µM -6% | [6]; at 11.0 µM -2% | [7]; at 1.2 µM -1% | [7]; at 3.7 µM 8% | [7]; at 11.0 µM 1% | [7]; at 33.0 µM 61% | [8]; at 1.2 µM -4% | [8]; at 3.7 µM -20% | [8]; at 11.0 µM -22% | [8]; at 33.0 µM 4% | [9]; at 1.2 µM -38% | [9]; at 3.7 µM -46% | [9]; at 11.0 µM -38% | [9]; at 33.0 µM 6% | [10]; at 1.2 µM -10% | [10]; at 3.7 µM 7% | [10]; [17] -23% | [10]; at 11.0 µM 1% | [11]; at 1.2 µM -29% | [11]; at 3.7 µM -8% | [11]; [17] -16% | [11]; at 11.0 µM -7% | [11]; at 33.0 µM 45% | [12]; at 1.2 µM -44% | [12]; at 3.7 µM -36% | [12]; at 11.0 µM -20% | [13]; [17] -18% | [13]; [18] 4% | [14]; at 1.2 µM -28% | [14]; at 3.7 µM -9% | [14]; at 11.0 µM -6% | [14]; at 33.0 µM 38% | [15]; [17] 17% | [16]; at 1.2 µM -1% | [16]; at 3.7 µM -6% | [16]; [17] -8% | [16]; at 11.0 µM -15% | [16]; at 33.0 µM 58% | [1]; at 1.2 µM 5% | [1]; at 3.7 µM 5% | [1]; at 11.0 µM 0% | [1]; at 33.0 µM 31% | [2]; at 1.2 µM -42% | [2]; at 3.7 µM -37% | [2]; at 11.0 µM -22% | [2]; at 33.0 µM 16% | [3]; at 1.2 µM 22% | [3]; at 3.7 µM 18% | [3]; at 11.0 µM 20% | [3]; at 33.0 µM 64% | [5]; at 1.2 µM -4% | [5]; at 3.7 µM -9% | [5]; at 11.0 µM 1%
